# Data: PubChem BioAssay
# The source made the active and inactive calls.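 How the source made its calls: active means compound whose remaining NAD level is above about 45 nM (limit read from the data); inactive means the rest.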
# Target: NAD(+) hydrolase SARM1 (Homo sapiens) (UniProt Q6SZW1)
# Test: SARM1 TIR NADase inhibitors, cell lysate, NAD-Glo luminescence (AID 1508614)
# Conditions: SAM-TIR HEK293T lysate NADase, at 1 µM, stronger effect = higher value
# Chain of NAD(+) hydrolase SARM1 (Homo sapiens) (Q6SZW1 whole entry, looked up): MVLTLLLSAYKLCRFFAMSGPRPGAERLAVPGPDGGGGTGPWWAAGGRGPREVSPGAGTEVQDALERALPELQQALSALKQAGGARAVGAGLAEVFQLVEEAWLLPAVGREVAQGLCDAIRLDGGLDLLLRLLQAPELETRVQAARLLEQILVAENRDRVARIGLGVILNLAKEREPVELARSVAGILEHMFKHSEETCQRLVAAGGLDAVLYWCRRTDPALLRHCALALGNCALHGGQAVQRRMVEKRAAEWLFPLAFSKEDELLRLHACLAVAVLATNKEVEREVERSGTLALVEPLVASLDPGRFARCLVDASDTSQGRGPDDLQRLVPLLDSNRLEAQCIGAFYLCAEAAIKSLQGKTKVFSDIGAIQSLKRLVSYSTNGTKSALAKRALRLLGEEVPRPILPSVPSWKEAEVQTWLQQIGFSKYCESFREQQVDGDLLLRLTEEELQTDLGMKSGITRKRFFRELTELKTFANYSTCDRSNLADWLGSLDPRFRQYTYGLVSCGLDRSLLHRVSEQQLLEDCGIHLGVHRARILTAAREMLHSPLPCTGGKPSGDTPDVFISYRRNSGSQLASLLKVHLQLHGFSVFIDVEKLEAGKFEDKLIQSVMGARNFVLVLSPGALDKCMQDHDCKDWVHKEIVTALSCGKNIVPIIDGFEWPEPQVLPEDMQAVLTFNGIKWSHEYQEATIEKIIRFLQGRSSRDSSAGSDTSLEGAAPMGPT
row,Compound,remaining NAD
1,O=C(CCCl)NCCc1ccccc1,10 nM (inactive)
2,COc1cc(O)c(C(=O)c2ccccc2)cc1S(=O)(=O)O,10 nM (inactive)
3,CCNC(=O)/C=C/c1cccc(Br)c1,10 nM (inactive)
4,CCCCC(O)c1ccccc1 (stereo not given),10 nM (inactive)
5,CO/N=C(\C(=O)N[C@@H]1C(=O)N2C(C(=O)O)=C(CSc3nc(=O)c(O)nn3C)CS[C@H]12)c1csc(N)n1,10 nM (inactive)
6,NC(=O)C(c1ccccc1)(c1ccccc1)[C@@H]1CCN(CCc2ccc3c(c2)CCO3)C1,10 nM (inactive)
7,C#C[C@]1(O)CC[C@H]2[C@@H]3CCc4cc(OC5CCCC5)ccc4[C@H]3CC[C@@]21C,10 nM (inactive)
8,O=C(NCCCN1CCOCC1)c1ccc(Cl)cc1,10 nM (inactive)
9,CC[C@H](C)[C@H](N)C(=O)O,10 nM (inactive)
10,Cc1nc2ccccc2n1Cc1ccc(Cl)cc1,10 nM (inactive)
11,C[N+](C)(C)CC(O)CC(=O)[O-] (stereo not given),10 nM (inactive)
12,COc1ccc(-n2nc(CCC(=O)N(C)O)cc2-c2ccc(Cl)cc2)cc1,10 nM (inactive)
13,O=C(O)CCCCC(=O)O,10 nM (inactive)
14,Cc1cc(CC(C)CC(C)(C)C)n(O)c(=O)c1 (stereo not given),10 nM (inactive)
15,O=C1OC2(c3ccccc31)c1cc(I)c(O)c(I)c1Oc1c2cc(I)c(O)c1I,10 nM (inactive)
16,N[C@@H](Cc1ccc(O)cc1)C(=O)O,10 nM (inactive)
17,Cc1ncc([N+](=O)[O-])n1C,10 nM (inactive)
18,C[C@]1(Cn2ccnn2)[C@H](C(=O)O)N2C(=O)C[C@H]2S1(=O)=O,10 nM (inactive)
19,CCOc1ccccc1C(N)=O,10 nM (inactive)
20,CCCCC(CC)COC(=O)c1ccccc1O (stereo not given),10 nM (inactive)
